In the library only some 7.4% were active in any assay of this set; here they are far more common.
ELG1 genotox: qHTS screen for small molecules that induce genotoxicity in human embryonic kidney (HEK293T) cells expressing luciferase-tagged ELG1 | HEK293T ELG1-luciferase reporter, luminescence, 16 h | Potency, µM (titrated, usually from 46 µM), for the others: at the top dose activity change, positive = activation, most hits filed as activators | actives 1.3% (n = 330,000); also: % of control where 0% means no effect; nearly all actives have a fitted effect of over 60% in size
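Luminescence read-out: rising ELG1-luciferase signal, reflecting elevated ELG1 protein under genetic stress, flags genotoxic compounds. Cells were treated for 16 hr at 37 °C before ONE-Glo detection.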
KinaseGlo FLuc: Counterscreen for Luciferase (Kinase-Glo TM) Inhibition | Luciferin 4-monooxygenase (Photuris pensylvanica), Q27757 | Kinase-Glo luciferase, ATP luminescence, 8 min | Potency, µM (doses to about 38.3 µM), inactives show at the highest dose activity change, negative = inhibition, most hits filed as inhibitors | actives 0.28% (n = 200,000) | AID 1379, 2008; also: % is scaled to controls: 0 for no effect and ±100 for the full control effect; nearly all actives have a fitted effect of over 60% in size
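Recombinant Kinase-Glo luciferase, 10 uM ATP (linear range), luciferin; imidazole pH 7.2 / KCl / MgCl2 / Tween / BSA buffer; 8 min RT; luminescence.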
SMN2 splice up: qHTS Assay for Enhancers of SMN2 Splice Variant Expression; actives 2.8% (n = 210,000); Potency, µM (series often up to 46.1 µM), for inactives: top-dose activity change, positive = activation, most hits filed as activators; HEK293 SMN2-luciferase splicing reporter, luminescence, 30-36 h; AID 1458, 2008; also: % of control where 0% means no effect; nearly all actives have a fitted effect of over 55% in size
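qHTS luciferase splicing reporter: luminescence rises when SMN2 exon 7 is included in transfected HEK293 cells. Compound exposure lasted 30-36 h at 37C, with 4.5 mM final sodium butyrate as control, followed by a ONE-Glo read.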
FLuc modulator: qHTS profiling assay for firefly luciferase inhibitor/activator using purifed enzyme and Km concentrations of substrates (counterscreen for miR-21 project) | Luciferin 4-monooxygenase (Photinus pyralis), P08659 | purified FLuc, Km substrates, luminescence inhibition | Potency, µM (doses to about 57.5 µM), without a hit: at the highest dose activity change, negative = inhibition, actives largely listed as inhibitors | actives 6.9% (n = 360,000);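 also: plate controls were vehicle for no effect and reference inhibitor for full effect; nearly all actives have a fitted effect of over 55% in size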
Target sequence (P08659 whole entry, looked up): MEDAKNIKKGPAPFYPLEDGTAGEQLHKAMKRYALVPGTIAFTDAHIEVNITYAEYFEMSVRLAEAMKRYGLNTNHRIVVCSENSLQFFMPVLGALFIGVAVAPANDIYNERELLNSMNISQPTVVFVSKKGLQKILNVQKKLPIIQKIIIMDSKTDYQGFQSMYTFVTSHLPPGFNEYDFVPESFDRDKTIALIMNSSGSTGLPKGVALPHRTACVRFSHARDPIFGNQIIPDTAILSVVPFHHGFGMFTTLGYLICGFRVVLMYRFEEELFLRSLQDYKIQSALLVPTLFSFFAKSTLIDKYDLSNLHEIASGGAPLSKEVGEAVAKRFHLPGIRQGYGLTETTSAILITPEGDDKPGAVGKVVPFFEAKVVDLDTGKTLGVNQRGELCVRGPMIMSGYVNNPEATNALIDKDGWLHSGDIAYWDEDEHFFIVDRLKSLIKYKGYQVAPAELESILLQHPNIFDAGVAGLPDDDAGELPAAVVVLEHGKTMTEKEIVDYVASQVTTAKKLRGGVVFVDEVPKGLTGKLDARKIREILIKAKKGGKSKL
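Biochemical qHTS of compounds, final roughly 60 µM downward over six points, against 10 nM purified firefly luciferase using Km concentrations of substrates (10 uM D-luciferin, 10 uM ATP) in Tris acetate pH 7.5 buffer; luminescence output.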
NPC1 prom act: qHTS Assay for NPC1 Promoter Activators; Potency, µM (highest dose often 9.22 µM), for the others: top-dose activation, hits mostly activators; actives 2.4% (n = 320,000); AID 485313, 2010; Huh7 NPC1 promoter luciferase reporter, 24 h; also: % of control where 0% means no effect; nearly all actives have a fitted effect of over 60% in size
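Huh7 cells stably carrying NPC1 promoter–luciferase, plated in Opti-MEM with 10% FBS for 2 h, were exposed to compound in DMSO for 24 h at 37 °C; luciferase reagent was added for 10 min and luminescence read.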
Rab9 promoter act: qHTS Assay for Rab9 Promoter Activators; Huh7 Rab9 promoter-luciferase reporter, luminescence, 24 h; Potency, µM (doses to about 9.22 µM), without a hit: at the top dose activation, negative = inhibition, most hits filed as activators; actives 2.8% (n = 320,000); AID 485297, 2010; also: % of control where 0% means no effect; nearly all actives have a fitted effect of over 60% in size
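Quantitative HTS format; Huh7 Rab9-luciferase reporter cells (1500/well) receive compound 2 h post-plating, incubate 24 h at 37 °C, then get luciferase reagent for 10 min before luminescence reading.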
* marks the source's active call; other numbers are inactive results; ? = inconclusive; nt = no result shown; [ ] = dose if it differs, or a comment. Calls follow the shape of the dose curve; as a rule, active = well fitted curve in the direction sought with a large enough effect; inconclusive = small, poorly fitted or top-dose-only effect, or another doubt; inactive = no such curve, though single readings can be large; an effect the other way counts as inactive or inconclusive. Potency is read from the fitted curve at half-maximal effect.

SMILES	ELG1 genotox	KinaseGlo FLuc	SMN2 splice up	FLuc modulator	NPC1 prom act	Rab9 promoter act
C#C[C@]1(OC(C)=O)CCC2C3CCC4=CC(=O)CCC4C3CC[C@]21C (stereo not given in full)	nt	-0.3%	-1.8%	nt	nt	nt
COc1ccc(C(=O)Nc2ccc(NC(=O)c3ccco3)c(Cl)c2)cc1OC	-0.4%	-12.8%	-17.3%	-2.5%	-3.1%	3.9%
O=C(NCc1ccco1)c1cc2cc(Br)ccc2o1	10.0%	nt	nt	16.9µM*	21.7%	?
CC1=C/C(=C\c2ccc(Br)o2)C(=O)O1	-0.4%	1.8%	0.6%	-0.3%	-3.8%	0.6%
CCCC(=O)Nc1ccc(NC(=O)c2ccccc2F)cn1	7.7%	nt	nt	?	?	?
Cc1ccc2c(c1)c(N=Nc1cccc(C(=O)O)c1)c(O)n2C	6.4%	nt	nt	15.1µM*	17.2%	-0.7%
COC(=O)C1CCN(C(=O)C2CCC(=O)N(CCc3cccc(F)c3)C2)CC1 (stereo not given)	2.4%	nt	nt	-2.2%	-1.6%	-1.0%
COc1cccc2sc(Nc3nc(-c4ccncc4)cs3)nc12	6.1%	-0.2%	-5.3%	-15.4%	-29.5%	-7.4%
N#C/C(=C\c1ccncc1)c1nc2ccccc2[nH]1	-0.4%	-7.7%	17.5%	?	4.3%	-2.0%
Cc1ccc(CN2CCC(n3nccc3NC(=O)CCOc3ccccc3)CC2)cc1C	-5.7%	nt	nt	1.4%	1.2%	-6.6%
CC(C)c1nc(-c2ccc([N+](=O)[O-])cc2)cs1	8.5%	-0.5%	12.8%	16.9µM*	11.4%	19.8%
O=C(C1=NN(c2ccccc2)C(=O)CC1)N1CCc2ccccc2C1	2.7%	nt	nt	-0.9%	-2.4%	2.8%
N#C/C(=C\c1ccc(-c2ccccc2C(=O)O)o1)c1nc2ccccc2[nH]1	12.5%	nt	-5.7%	12µM*	5.9%	0.0%
C=C1CC[C@H](O)C/C1=C/C=C1\CCC[C@]2(C)C([C@H](C)CCCC(C)(C)O)CC[C@@H]12 (stereo not given in full)	nt	nt	-9.3%	nt	nt	nt
O=C(N/N=C/c1c[nH]c2ccccc12)c1ccc([N+](=O)[O-])cc1Cl	-0.8%	nt	nt	?	-7.4%	0.0%
N#Cc1ccc(-c2csc(NC(=O)c3cc(-c4cccs4)nc4ccccc34)n2)cc1	-21.3%	nt	nt	-1.9%	-5.9%	-1.7%
S=C(N/N=C/c1ccc2ncccc2c1)Nc1cccnc1	-5.5%	-7.8%	-10.4%	6.75µM*	-11.5%	-4.9%
O=C(c1ccccc1-c1nc2ccccc2[nH]1)N1CCOCC1	-0.1%	-1.1%	20.9%	2.7%[2.3 µM]	1.0%	-0.2%
COc1ccc(C(=O)/C=C/Nc2ccccn2)c(OC)c1	1.83µM*	nt	nt	3.38µM*	0.562µM*	0.891µM*
Cc1ccc(Nc2nc(N)nc(CSC(=S)N3CCOCC3)n2)cc1	?	-0.2%	?	15.1µM*	2.82µM*	?
COC(=O)C1=C(C(=O)OC)[C@@H]2N(Cc3ccccc3)c3ccccc3[C@@]23C[C@@H](C(=O)OC)N(S(=O)(=O)c2ccc([N+](=O)[O-])cc2)C3=N1	nt	-7.9%[7.66 µM]	-0.3%[9.22 µM]	nt	nt	nt
CCOC(=O)C1(Cc2cccc(OC)c2)CCCN(C(=O)c2cc(CC(C)C)[nH]n2)C1 (stereo not given)	?	nt	nt	21.3µM*	?	3.55µM*
C=CCc1cccc2cc(C(=O)Nc3ccc(CC(=O)O)cc3)c(=O)oc12	5.6%	2.0%	8.9%	8.49µM*	12.0%	-2.4%
COCCN(C(=O)CSc1n[nH]c(-c2ccc(OC)cc2)n1)c1c(N)n(Cc2ccccc2)c(=O)[nH]c1=O	3.2%	nt	nt	?	-0.6%	-7.9%
O=C1NC(=S)S/C1=C\c1ccc2ccccc2c1	12.0%	nt	nt	9.53µM*	29.9%	?
SMILES	ELG1 genotox	KinaseGlo FLuc	SMN2 splice up	FLuc modulator	NPC1 prom act	Rab9 promoter act
Cc1c(C(=O)NCc2ccco2)oc2ccc(Br)cc12	-0.6%	nt	nt	?	18.8%	16.5%
CCN(CC)c1ccc(/C=N/OC(C)C(=O)Nc2ccc(C)cc2)cc1 (stereo not given)	-2.4%	0.0%	2.0%	?	0.8%	-0.3%
Cc1nc(NC(=O)c2ccccc2)sc1-c1csc(NCc2ccco2)n1	-0.9%	-8.0%	-10.9%	13.5µM*	2.2%	-0.6%
CC(Sc1nnc(N)s1)C(=O)Nc1ccc2c(c1)OCCO2 (stereo not given)	7.2%	nt	nt	-19.4%	1.3%	16.8%
Cc1ccc2oc(Nc3nc(C)c(C)c(C)n3)nc2c1	?	nt	nt	10.7µM*	1.58µM*	2.51µM*
c1ccc(-c2nc(-c3cccc4ccccc34)c(NC3CCCCC3)o2)cc1	nt	-0.5%	14.4%	nt	nt	nt
O=c1nc2sc3ccccc3n2c(=O)n1-c1ccc(Cl)cc1	?	0.6%	20µM*	-5.7%	3.16µM*	2.82µM*
COc1cccc(/C=C/C(=O)OCC(=O)Nc2cccc(S(=O)(=O)N(C)C)c2)c1	21.8%	-4.2%	-20.6%	10.7µM*	0.1%	-7.1%
COCCCNC(=O)c1ccc(Cn2c(SCc3cccc(C)c3)nc3cccnc32)cc1	nt	nt	nt	10.7µM*	nt	nt
Cc1cc(-c2ccccc2)nc(SCC(=O)N2CCCC2)n1	4.0%	0.0%	12.2%	0.0%	0.0%	-2.0%
O=C(Nc1nnc(SCC(=O)N2CCCc3ccccc32)s1)c1ccccc1	12.5%	-0.5%	11.2µM*	1.51µM*	?	?
CCOc1cc(/C=C/c2ccc3cccc([N+](=O)[O-])c3n2)ccc1O	-0.4%	-2.8%	9.3%	?	-3.2%	-0.7%
COC(=O)/C(=C/c1c[nH]c2ccccc12)NC(C)=O	-0.5%	-0.1%	1.2%	3.3%	-2.8%	-1.8%
Cc1ccc(CN2C(=NC(=O)CCC(=O)O)SC3CS(=O)(=O)CC32)cc1 (stereo not given)	2.7%	nt	nt	0.7%	-2.2%	-0.6%
O=C(c1cnn(-c2cccc(F)c2)c1-n1cccc1)N1CCN(c2ccccc2F)CC1	nt	nt	nt	-2.4%	nt	nt
Cc1ccc(CNC(=O)Nc2ccccc2)n1C	7.8%	nt	nt	19µM*	16.9%	25.6%
COc1ccc(CNC(=O)CCS(=O)(=O)c2cc(Br)cc3c2N(C(C)=O)C(C)C3)cc1 (stereo not given)	nt	nt	1.7%	-12.9%	nt	nt
COc1cccc(/C=N/NC(=O)C(C)n2nc(C)c([N+](=O)[O-])c2C)c1O (stereo not given)	?	-2.3%	?	7.57µM*	-12.6%	-30.1%
Cc1cc(=O)[nH]c(SCCCOc2ccccc2Cl)n1	-7.3%	-1.6%	-2.5%	23.9µM*	12.1%	1.1%
COc1ccc(/C=C2\SC(=S)NC2=O)cc1OS(=O)(=O)c1ccc(NC(C)=O)cc1	-6.9%	-1.4%	18.5%	26.9µM*	-0.9%	-1.8%
